Among the test systems are NCI-H23 lung; NCI-H226 lung; NCI-H322M lung; HOP-62 NSCLC; NCI-H460 lung; HOP-92 NSCLC; NCI-H522 lung; A549/ATCC NSCLC; 786-0 renal; COLO 205 colon.
Common to all, as to experiment: NCI-60 one-dose screen, 48 h (100 = growth as untreated, 0 = no growth, -100 = all killed)

Growth data for 11 molecules are collected here from PubChem BioAssay (NCI).

SMILES strings stand for the structures. “And” between values parts separate entries of the source, which are not always exact repeats. Identical values can stand only once. About 83,000 compounds went through this panel and 20% of them were active in at least one assay; those are over-represented in the sample as a whole.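 Step 1: grow cells in 96-well plates. Step 2: add test compound at a single concentration. Step 3: incubate 48 h. Step 4: record percent growth.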 The source made the active and inactive calls. The calls were made as follows: active = growth percent below 10; inactive = the rest.

As to `COc1ccc(-c2cscc2N)cc1`, the growth is 79.4% (inactive) in the assay with NCI-H23 lung (10 µM); 74.2% (inactive) with NCI-H23 lung (100 µM); 106% (inactive) with NCI-H226 lung (10 µM); 86.6% (inactive) in the assay with NCI-H226 lung (100 µM); 95.6% (inactive) with NCI-H322M lung (10 µM); 73.9% (inactive) with NCI-H322M lung (100 µM). For the same molecule, the growth in the assay with HOP-62 NSCLC (10 µM) was 55.8% (inactive); with HOP-62 NSCLC (100 µM), 57.6% (inactive); in the assay with NCI-H460 lung (10 µM), 83.5% (inactive); in the assay on NCI-H460 lung (100 µM), 33.8% (inactive); in the assay with HOP-92 NSCLC (10 µM unless noted) it was 68.7% [100 µM] (inactive); in the assay on NCI-H522 lung (10 µM unless noted) it was 34.8% [100 µM] (inactive). Moreover, the growth is 76.7% (inactive) in the assay on A549/ATCC NSCLC (10 µM); 46.1% (inactive) with A549/ATCC NSCLC (100 µM); 98.6% (inactive) in the assay with 786-0 renal (10 µM); 37.1% (inactive) in the assay with 786-0 renal (100 µM); 78% (inactive) in the assay on COLO 205 colon (10 µM); -68.1% (active) in the assay with COLO 205 colon (100 µM).

With `O=C(/C=C\c1cc(Br)ccc1O)/C=C/c1cc(Br)ccc1O`, the growth was -11.9% (active) in the assay with NCI-H23 lung (10 µM unless noted); -64.8% (active) in the assay on NCI-H226 lung (10 µM unless noted); 6.71% (active) in the assay on NCI-H322M lung (10 µM unless noted); -57.3% (active) in the assay with HOP-62 NSCLC (10 µM unless noted); -34.9% (active) in the assay with NCI-H460 lung (10 µM unless noted); -40.1% (active) in the assay on HOP-92 NSCLC (10 µM unless noted). Moreover, the growth in the assay on NCI-H522 lung (10 µM unless noted) is -62.9% (active); in the assay on A549/ATCC NSCLC (10 µM unless noted), -8.66% (active); in the assay with 786-0 renal (10 µM unless noted), -68% (active); in the assay with COLO 205 colon (10 µM unless noted), -70.6% (active).

In the case of `CC(=Nc1ccc(N(C)C)cc1)c1ccccc1`, the growth in the assay on NCI-H23 lung (10 µM unless noted) is 66.4% (inactive); in the assay with NCI-H226 lung (10 µM unless noted), 59.3% (inactive); with NCI-H322M lung (10 µM unless noted) it was 66.5% (inactive); in the assay on HOP-62 NSCLC (10 µM unless noted), 54.2% (inactive); with NCI-H460 lung (10 µM unless noted), 34.2% (inactive); with HOP-92 NSCLC (10 µM unless noted), 30.8% (inactive). In addition, the growth in the assay on NCI-H522 lung (10 µM unless noted) is 64.7% (inactive); in the assay with A549/ATCC NSCLC (10 µM unless noted), 45.2% (inactive); with 786-0 renal (10 µM unless noted), 74.5% (inactive); in the assay on COLO 205 colon (10 µM unless noted), 13.2% (inactive).

`O=C1c2ccccc2C(=O)c2sc(Nc3ccc(Cl)cc3)nc21`: the growth is -53.2% (active) in the assay on NCI-H23 lung (10 µM unless noted); 1.07% (active) in the assay on NCI-H226 lung (10 µM unless noted); 78% (inactive) in the assay on NCI-H322M lung (10 µM unless noted); 55.4% (inactive) in the assay with HOP-62 NSCLC (10 µM unless noted); 87.7% (inactive) in the assay with NCI-H460 lung (10 µM unless noted); 59.1% (inactive) in the assay with HOP-92 NSCLC (10 µM unless noted). Besides, the growth with NCI-H522 lung (10 µM unless noted) is 15.9% (inactive); in the assay with A549/ATCC NSCLC (10 µM unless noted), 71.8% (inactive); in the assay with 786-0 renal (10 µM unless noted) it was 60.9% (inactive); in the assay with COLO 205 colon (10 µM unless noted), 82.9% (inactive).

Turning to `O=C(Nc1cccc(Br)c1)Oc1ccc(Cl)c2cccnc12`, the growth was -8.8% [100 µM] (active) with NCI-H23 lung (10 µM unless noted); 14.5% [100 µM] (inactive) in the assay with NCI-H226 lung (10 µM unless noted); 82.3% [100 µM] (inactive) with NCI-H322M lung (10 µM unless noted); 31% [100 µM] (inactive) in the assay with HOP-62 NSCLC (10 µM unless noted); 12.2% [100 µM] (inactive) with NCI-H460 lung (10 µM unless noted); 40.7% [100 µM] (inactive) in the assay with HOP-92 NSCLC (10 µM unless noted). For the same molecule, the growth was -56.5% [100 µM] (active) in the assay on NCI-H522 lung (10 µM unless noted), 23.6% [100 µM] (inactive) in the assay on A549/ATCC NSCLC (10 µM unless noted), 89.3% [100 µM] (inactive) with 786-0 renal (10 µM unless noted) and 55.8% [100 µM] (inactive) in the assay with COLO 205 colon (10 µM unless noted).

For the molecule `CCCCCC(CCCCC)C(=O)O`, the growth in the assay on NCI-H23 lung (10 µM unless noted) was 114% (inactive); in the assay on NCI-H226 lung (10 µM unless noted), 112% (inactive); in the assay with NCI-H322M lung (10 µM unless noted) it was 103% (inactive); in the assay with HOP-62 NSCLC (10 µM unless noted), 98.1% (inactive); with NCI-H460 lung (10 µM unless noted), 116% (inactive); with HOP-92 NSCLC (10 µM unless noted), 78.8% (inactive). Further, the growth in the assay with NCI-H522 lung (10 µM unless noted) is 88.8% (inactive); in the assay on A549/ATCC NSCLC (10 µM unless noted) it was 102% (inactive); with 786-0 renal (10 µM unless noted), 107% (inactive); with COLO 205 colon (10 µM unless noted), 102% (inactive).

For the molecule `Cc1ccnc2c1ccc1c(C)ccnc12`, the growth with NCI-H23 lung (10 µM unless noted) was 21.7% (inactive); in the assay with NCI-H226 lung (10 µM unless noted) it was 17.4% (inactive); with NCI-H322M lung (10 µM unless noted), 19% (inactive); in the assay with HOP-62 NSCLC (10 µM unless noted), 6.08% (active); in the assay on NCI-H460 lung (10 µM unless noted), 5.29% (active); with HOP-92 NSCLC (10 µM unless noted) it was 44.7% (inactive). Also, the growth in the assay with NCI-H522 lung (10 µM unless noted) was 11.8% (inactive); in the assay with A549/ATCC NSCLC (10 µM unless noted), 8.87% (active); in the assay with 786-0 renal (10 µM unless noted), 6.29% (active); in the assay with COLO 205 colon (10 µM unless noted) it was 4.27% (active).

In the case of `CC1(C)CC([P+](c2ccccc2)(c2ccccc2)c2ccccc2)=NN1`, the growth in the assay with NCI-H23 lung (10 µM unless noted) was 28.1% (inactive); in the assay on NCI-H226 lung (10 µM unless noted), 53.1% (inactive); in the assay with NCI-H322M lung (10 µM unless noted), 81.1% (inactive); with HOP-62 NSCLC (10 µM unless noted) it was 76.6% (inactive); in the assay with NCI-H460 lung (10 µM unless noted), 17.2% (inactive); with HOP-92 NSCLC (10 µM unless noted), -1.14% (active). Moreover, the growth in the assay with NCI-H522 lung (10 µM unless noted) is 27.4% (inactive); in the assay on A549/ATCC NSCLC (10 µM unless noted), 37.1% (inactive); in the assay with 786-0 renal (10 µM unless noted), 80.4% (inactive); with COLO 205 colon (10 µM unless noted), -49.9% (active).

In the case of `O=C(O)c1c(Cl)c(Cl)c(Cl)c(Cl)c1-c1c2cc(I)c(=O)c(I)c-2oc2c(I)c(O)c(I)cc12`, the growth in the assay on NCI-H23 lung (10 µM) was 103% (inactive) and 91.8% (inactive) and 101% (inactive); with NCI-H23 lung (100 µM), -60% (active); in the assay with NCI-H226 lung (10 µM), 113% (inactive) and 99.1% (inactive) and 94.4% (inactive); in the assay with NCI-H226 lung (100 µM), 25.9% (inactive); in the assay with NCI-H322M lung (10 µM) it was 108% (inactive) and 109% (inactive) and 78.1% (inactive); in the assay on NCI-H322M lung (100 µM), 36.3% (inactive). In addition, the growth with HOP-62 NSCLC (10 µM) was 108% (inactive) and 104% (inactive) and 125% (inactive); in the assay on HOP-62 NSCLC (100 µM), -66.5% (active); in the assay with NCI-H460 lung (10 µM), 102% (inactive) and 115% (inactive) and 98.1% (inactive); in the assay on NCI-H460 lung (100 µM), 98.8% (inactive); in the assay on HOP-92 NSCLC (10 µM), 125% (inactive) and 43.3% (inactive) and -9.83% (active); in the assay on HOP-92 NSCLC (100 µM), -22.3% (active). Further, the growth is 107% (inactive) and 97.2% (inactive) and 57% (inactive) in the assay on NCI-H522 lung (10 µM); -61% (active) in the assay on NCI-H522 lung (100 µM); 103% (inactive) and 106% (inactive) and 96.4% (inactive) in the assay with A549/ATCC NSCLC (10 µM); 25.2% (inactive) in the assay with A549/ATCC NSCLC (100 µM); 109% (inactive) and 115% (inactive) and 112% (inactive) in the assay with 786-0 renal (10 µM); 8.48% (active) with 786-0 renal (100 µM). The growth in the assay with COLO 205 colon (10 µM) was 121% (inactive) and 108% (inactive) and 119% (inactive); with COLO 205 colon (100 µM), -59.9% (active).

Regarding `COC(=O)c1nc(=S)[nH]c(C(=O)OC)c1C(=O)c1ccccn1`, the growth with NCI-H23 lung (10 µM unless noted) was 45.8% (inactive); with NCI-H226 lung (10 µM unless noted) it was 9.58% (active); in the assay on NCI-H322M lung (10 µM unless noted), 56.5% (inactive); in the assay with HOP-62 NSCLC (10 µM unless noted), 40% (inactive); with NCI-H460 lung (10 µM unless noted), 38.6% (inactive); in the assay on HOP-92 NSCLC (10 µM unless noted), 47.9% (inactive). Also, the growth with NCI-H522 lung (10 µM unless noted) was 61.8% (inactive); in the assay on A549/ATCC NSCLC (10 µM unless noted), 107% (inactive); in the assay on 786-0 renal (10 µM unless noted) it was 26.7% (inactive); with COLO 205 colon (10 µM unless noted), 21.1% (inactive).

Consider `Cc1c2ccccc2c(C)c2c1ccc1ccccc12`, for which the growth was 81.6% (inactive) in the assay with NCI-H23 lung (10 µM unless noted); 100% (inactive) with NCI-H226 lung (10 µM unless noted); 90.8% (inactive) with NCI-H322M lung (10 µM unless noted); 95.1% (inactive) with HOP-62 NSCLC (10 µM unless noted); 87.6% (inactive) with NCI-H460 lung (10 µM unless noted); 88.6% (inactive) in the assay on HOP-92 NSCLC (10 µM unless noted). Moreover, the growth in the assay on NCI-H522 lung (10 µM unless noted) was 79.5% (inactive); in the assay with A549/ATCC NSCLC (10 µM unless noted), 78.4% (inactive); with 786-0 renal (10 µM unless noted), 91.5% (inactive); in the assay with COLO 205 colon (10 µM unless noted), 94.6% (inactive).
